# An excerpt weighted towards active compounds, which were near 19% of everything screened.
# TDP1 cell CPT: growth inhibition of DT40 Tdp1-/-;hTDP1 cells with camptothecin (screen for TDP1 inhibitors); actives 12% (n = 420,000); chicken DT40 Tdp1-/-;hTDP1 cells + 20 nM CPT, ATP luminescence, 48 h; AID 686979; Potency, µM (titrated, usually from 46.2 µM), inactives show at the top dose activity change, negative = growth inhibition, usual class: inhibitors; further: nearly all actives have a fitted effect of over 55% in size
#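 Cell growth measured by CellTiter-Glo luminescence after a minimum 48 h, 37 C compound exposure with 20 nM CPT in Tdp1-knockout DT40 cells stably expressing hTDP1, seeded 400/well; qHTS titration format.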
# TDP1 block: blocks human tyrosyl-DNA phosphodiesterase 1 | Q9NUW8 | recombinant TDP1, AlphaScreen DNA substrate cleavage | Potency, µM (highest dose often 130 µM), for inactives: at the top dose activity change, negative = inhibition, hits mostly inhibitors | actives 0.28% (n = 350,000); further: nearly all actives have a fitted effect of over 40% in size
# Target sequence (Q9NUW8 whole entry, looked up): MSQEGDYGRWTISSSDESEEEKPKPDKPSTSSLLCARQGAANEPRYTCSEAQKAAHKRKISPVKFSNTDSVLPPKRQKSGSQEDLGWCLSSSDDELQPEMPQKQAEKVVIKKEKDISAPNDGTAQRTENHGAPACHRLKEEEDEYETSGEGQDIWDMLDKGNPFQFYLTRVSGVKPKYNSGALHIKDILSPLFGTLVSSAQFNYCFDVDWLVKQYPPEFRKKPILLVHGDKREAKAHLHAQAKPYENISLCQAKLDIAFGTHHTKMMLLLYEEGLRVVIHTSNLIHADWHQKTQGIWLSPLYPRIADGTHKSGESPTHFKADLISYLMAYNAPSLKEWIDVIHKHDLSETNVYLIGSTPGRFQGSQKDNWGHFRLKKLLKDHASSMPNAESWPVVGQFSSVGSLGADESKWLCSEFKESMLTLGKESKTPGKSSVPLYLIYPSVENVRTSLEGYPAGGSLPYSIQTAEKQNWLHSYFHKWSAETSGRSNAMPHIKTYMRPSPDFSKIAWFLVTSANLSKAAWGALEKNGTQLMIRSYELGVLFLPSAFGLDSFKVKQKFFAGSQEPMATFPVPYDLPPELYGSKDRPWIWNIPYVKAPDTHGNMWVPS
#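 Recombinant human Tdp1 (E. coli-expressed, 1 nM final) preincubated with compounds 15 min at room temperature, then 5'-biotin/3'-phosphotyrosine-FITC DNA substrate (15 nM final) added for 5 min. AlphaScreen beads (10 ug/ml final) added 10 min; cleavage lowers signal.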
# Gal4-VP16 FLuc: counter-screen for ROR gamma inhibitors: Gal4-VP16 reporter | Drosophila S2 Gal4-VP16 UAS-luciferase, luminescence, 20 h | Potency, µM (series often up to 53.6 µM), without a hit: top-dose activity, negative = inhibition, actives largely listed as inhibitors | actives 3.5% (n = 310,000) | AID 2546;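 further: Gal4-VP16 expression switched on by copper sulfate through the metallothionein promoter; nearly all actives have a fitted effect of over 50% in size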
# TDP1 cell noCPT: qHTS for Inhibitors of human tyrosyl-DNA phosphodiesterase 1 (TDP1): qHTS in cells in absence of CPT; actives 15% (n = 420,000); DT40 Tdp1-/- hTDP1 cells, no CPT, ATP luminescence, 48 h; AID 686978, 2013; Potency, µM (highest dose often 46.2 µM), inactives show at the highest dose activity change, negative = growth inhibition, actives largely listed as inhibitors; further: nearly all actives have a fitted effect of over 55% in size
#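 DT40 Tdp1-/-;hTDP1 cells, no CPT (DMSO vehicle only), 400 cells/well; compounds pin-transferred; ≥48 hr, 37 °C; CellTiter-Glo 30 min RT dark, luminescence read.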
# RORgamma inh: inhibitors of mouse ROR gamma transcriptional activity; Drosophila S2 Gal4-RORgamma UAS-luciferase reporter, 20 h; Potency, µM (doses to about 53.6 µM), for the others: at the top dose activity change, negative = inhibition, hits mostly inhibitors; actives 5.4% (n = 310,000); further: nearly all actives have a fitted effect of over 60% in size
#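 ROR gamma transcriptional activity was tracked as Gal4-UAS luciferase output in stably transfected Drosophila Schneider cells, with compound added 1 hr before 700 uM copper sulfate induction and a 20 hr ambient-temperature incubation.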
# The depositor's hits bear a star; ? = inconclusive; . = not tested or not shown; [ ] = dose if it differs, or a comment. The call rests on the fitted dose curve; in most records, active means well fitted curve in the direction sought with a large enough effect; inconclusive means small, poorly fitted or top-dose-only effect, or another doubt; inactive means no such curve, though single readings can be large; an effect the other way counts as inactive or inconclusive. On the % scale 0 is the no-effect control and ±100 the full control effect; potency means the concentration at half of the fitted maximal effect.
SMILES,TDP1 cell CPT,TDP1 block,Gal4-VP16 FLuc,TDP1 cell noCPT,RORgamma inh
COc1ccc(NC(=O)CSc2nncc3ccccc23)cc1,2%,5%,2%,-23%,35%
CCOC(=O)[C@]12CCC=C1N(Cc1ccco1)C(=O)[C@H](CC(=O)NCc1ccc(OC)c(OC)c1)C2,-24%,.,.,-20%,.
Cc1cc(C)c(C)c(S(=O)(=O)NCCCN2CCOCC2)c1C,6%,5%,-4%,1%,-1%
Clc1cccc(N2CCN(c3c4c(nc5nncn35)CCC4)CC2)c1,18µM*,7%,.,7.3µM*,.
Cc1cccc(-c2nc(CN3CCCC(C(=O)N4CCN(c5cc(Cl)ccc5C)CC4)C3)c(C)o2)c1 (stereo not drawn),16µM*,9%,.,21µM*,.
COc1cccc(/C=N/NC(=S)Nc2cccnc2)c1,2.3µM*,0%,3.2µM*,4.6µM*,2.5µM*
COc1ccc(NC(C)=O)cc1NC(=O)c1c(C)noc1C,8%,.,.,5%,.
CN(CCc1ccccc1)C(=O)c1ccc(NC(=O)Cc2ccc(NC(=O)C3CCCN(C(=O)C4CCC4)C3)cc2)cc1 (stereo not drawn),13µM*,.,.,13µM*,.
O=C(NCc1ccccc1Cl)C1CCN(S(=O)(=O)c2ccc(N3CCCC3=O)cc2)CC1,16µM*,1%,-20%,?,-35%
COc1ccc(C2C(C(=O)Nc3cccc(OC)c3)c3ccccc3C(=O)N2C)cc1 (stereo not drawn),6%,3%,-8%,-1%,-12%
Cc1cccc2[nH]c(CN(C)C(=O)CC3C(=O)NCCN3CC(C)(C)C)nc12 (stereo not drawn),4%,-3%,-4%,-24%,-15%
CCc1sc(Nc2cccc(C)c2)nc1-c1cc2cccc(OC)c2oc1=O,?,4%,.,21µM*,.
O=C(CN1C(=O)CSc2ccc(S(=O)(=O)N3CCCCC3)cc21)NCc1ccc(F)cc1Cl,23µM*,8%,.,?,.
CN(C)S(=O)(=O)c1ccc(NC(=O)CSc2ncnc3ccccc23)cc1,-27%,1%,0%,?,-1%
CCOC(=O)c1cc(/C(C)=N/OC(=O)c2ccc(C(C)(C)C)cc2)on1,?,-1%,3%,16µM*,-2%
COc1cc(/C=N/Nc2cccc(C)c2)cc(Br)c1O,6%,3%,-7%,4%,1%
O=C(NCCCN1CCOCC1)c1ccccc1N1C(=O)[C@@H]2Cc3c([nH]c4ccccc34)C(c3ccc(F)cc3)N2C1=O (stereo partly drawn),9.2µM*,.,0%,15µM*,17%
COc1ccc(-c2nnc(-c3cc4ccccc4oc3=O)o2)cc1,-5%,2%,0%,?,?
Cc1ccc(NC(=S)Nc2ccccn2)cc1C,23µM*,1%,3.2µM*,16µM*,0.71µM*
N#Cc1ccc(-c2csc(NC(=O)c3cc(-c4cccs4)nc4ccccc34)n2)cc1,?,.,-12%,?,13%
CC(C)C[C@@H]1NC(=O)[C@H](CCCN)NC(=O)[C@H](C(C)C)NC(=O)[C@@H]2CCCN2C(=O)[C@@H](Cc2ccccc2)NC(=O)[C@H](CC(C)C)NC(=O)[C@H](CCCN)NC(=O)[C@H](C(C)C)NC(=O)[C@@H]2CCCN2C(=O)[C@@H](Cc2ccccc2)NC1=O,0.41µM*,.,.,0.15µM*,.
COc1nc(C)cc(C)c1S(=O)(=O)c1ccccc1,0%,.,2%,-2%,-19%
CCCCC(O)(c1ccccc1)C(CN1CCOCC1)c1ccccc1 (stereo not drawn),23µM*,.,-6%,?,2%
CCc1nc2ccc(C(=O)NCCOc3ccc(OC)cc3)cn2c1N(C)Cc1ccc(OC)cc1,?,.,.,21µM*,.
COc1ccccc1CNS(=O)(=O)c1ccc2[nH]c3c(c2c1)CCCCC3,10µM*,8%,.,7.3µM*,.
CN1C(=O)c2ccccc2C1=O,?,.,.,-24%[92.5 µM],.
COc1cc2nc(N3CCN(C)CC3)nc(NC(C)C)c2cc1OC,?,.,.,18µM*,.
Cc1noc(C)c1CSc1ncnc2sc3c(c12)CCCCC3,-18%,3%,?,?,7.9µM*
